# Results taken from PubChem BioAssay.
# Records with an inconclusive call do not appear. Calls of active or inactive are those of the source.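 Rule for the calls, unless noted: active = GFP response above 150% of the DMSO control; inconclusive = fewer than 70 events counted in any yeast strain; inactive = the rest.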
# Key:
# [1] = rapamycin-like changes in RPL19A-GFP expression – cell-based, S. cerevisiae, multiplex flow cytometry, primary screen (AID 1862; in the data active = percent of DMSO control GFP below about 86%;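 note: lower values mimic rapamycin by blocking the RPL19A rise seen in DMSO cells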); details: S. cerevisiae RPL19A-GFP strain, flow cytometry fluorescence, 3 h; at 10 µM; stronger effect = lower value
# [2] = TOR pathway GLN3 branch reporter MEP2-GFP changes – S. cerevisiae, multiplex flow cytometry, primary screen (AID 1867;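 active = GFP response, as percent of the DMSO control, above the screen-wide mean plus 3 SD, about 139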;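 note: median GFP channel fluorescence of barcode-gated MEP2-GFP cells measured by flow cytometry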); details: S. cerevisiae MEP2-GFP strain, 3 h, at 10 µM, stronger effect = higher value
# [3] = TOR pathway RTG branch CIT2 reporter changes – S. cerevisiae, GFP fusion, multiplex flow cytometry, primary screen (AID 1870;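 active = percent response above a set limit, the screen-wide mean plus 3 SD, cut at about 130% in these data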;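 note: barcoded CIT2-GFP strain pooled with four other GFP strains with rapamycin as positive control; median GFP fluorescence per well over plate mean of DMSO wells so 100% = DMSO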); details: S. cerevisiae CIT2-GFP expression, 3 h, at 10 µM, stronger effect = higher value
# [4] = TOR pathway LAP4-GFP level changes – S. cerevisiae, multiplex flow cytometry, primary screen (AID 1873;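 active = GFP signal, as percent of the solvent control, above the screen mean plus 3 SD, about 149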); details: S. cerevisiae LAP4-GFP expression, 3 h, at 10 µM, stronger effect = higher value
# [5] = reduced mouse 2C T cell binding to pMHC/ICAM-1 vesicles – MLPCN validation set, flow cytometry, LFA-1/ICAM-1 modulator project, pilot screen (AID 2523;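 active = response below a set limit, under 55% cells CD8-positive and vesicle-bound, and CD8 cells' 90th-percentile brightness under 279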;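 for vesicle binding response: mean PE anti-B7-1 fluorescence of CD8+ cells relative to row control; 100% = QL9-loaded vesicles with DMSO vehicle in the same plate row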); details: 2C mouse CD8+ T cells, at 7 µM, stronger effect = lower value; double positive events: measured here: CD8+/vesicle+ event percentage
# [6] = molecular target: Integrin beta-1 (Homo sapiens) + Integrin alpha-4 (Homo sapiens) (UniProt P13612+P05556); assay: alpha4beta1 integrin LIBS antibody binding reduction – U937 cells, HUTS-21 mAb, flow cytometry, validation set, VLA-4 allosteric modulator project, pilot screen (AID 2674;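 active = inhibition above 50%, about 3 SD of the validation set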;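 note: antibody binding induced by the VLA-4 ligand LDV present at three times its Kd; 0% = LDV ligand with antibody and no compound and 100% = antibody without LDV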); details: HUTS-21 LIBS mAb binding, at 6.7 µM, stronger effect = higher value
# Integrin beta-1 (Homo sapiens) + Integrin alpha-4 (Homo sapiens), sequence (P05556 whole entry, looked up): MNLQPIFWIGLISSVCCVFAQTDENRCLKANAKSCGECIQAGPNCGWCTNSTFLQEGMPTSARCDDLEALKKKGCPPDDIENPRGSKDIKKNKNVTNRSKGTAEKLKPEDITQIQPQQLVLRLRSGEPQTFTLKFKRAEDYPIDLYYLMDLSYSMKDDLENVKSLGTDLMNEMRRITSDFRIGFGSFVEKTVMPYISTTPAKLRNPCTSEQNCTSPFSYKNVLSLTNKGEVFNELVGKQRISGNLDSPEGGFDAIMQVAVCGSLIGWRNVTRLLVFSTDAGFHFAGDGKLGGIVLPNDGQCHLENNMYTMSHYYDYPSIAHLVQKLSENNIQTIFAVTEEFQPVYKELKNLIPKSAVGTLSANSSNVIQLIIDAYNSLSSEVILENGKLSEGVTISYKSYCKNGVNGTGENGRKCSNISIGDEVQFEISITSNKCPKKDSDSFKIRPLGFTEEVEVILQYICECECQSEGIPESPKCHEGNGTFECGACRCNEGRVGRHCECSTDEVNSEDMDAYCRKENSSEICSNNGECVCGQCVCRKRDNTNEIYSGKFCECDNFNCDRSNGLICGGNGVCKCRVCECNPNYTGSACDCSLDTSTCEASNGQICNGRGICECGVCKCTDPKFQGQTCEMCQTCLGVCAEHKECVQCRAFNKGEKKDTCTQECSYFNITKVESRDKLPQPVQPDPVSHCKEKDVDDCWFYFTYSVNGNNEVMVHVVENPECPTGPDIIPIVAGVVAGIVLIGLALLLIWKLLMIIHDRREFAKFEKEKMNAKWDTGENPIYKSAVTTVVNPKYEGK
# Integrin beta-1 (Homo sapiens) + Integrin alpha-4 (Homo sapiens), sequence (P13612 whole entry, looked up): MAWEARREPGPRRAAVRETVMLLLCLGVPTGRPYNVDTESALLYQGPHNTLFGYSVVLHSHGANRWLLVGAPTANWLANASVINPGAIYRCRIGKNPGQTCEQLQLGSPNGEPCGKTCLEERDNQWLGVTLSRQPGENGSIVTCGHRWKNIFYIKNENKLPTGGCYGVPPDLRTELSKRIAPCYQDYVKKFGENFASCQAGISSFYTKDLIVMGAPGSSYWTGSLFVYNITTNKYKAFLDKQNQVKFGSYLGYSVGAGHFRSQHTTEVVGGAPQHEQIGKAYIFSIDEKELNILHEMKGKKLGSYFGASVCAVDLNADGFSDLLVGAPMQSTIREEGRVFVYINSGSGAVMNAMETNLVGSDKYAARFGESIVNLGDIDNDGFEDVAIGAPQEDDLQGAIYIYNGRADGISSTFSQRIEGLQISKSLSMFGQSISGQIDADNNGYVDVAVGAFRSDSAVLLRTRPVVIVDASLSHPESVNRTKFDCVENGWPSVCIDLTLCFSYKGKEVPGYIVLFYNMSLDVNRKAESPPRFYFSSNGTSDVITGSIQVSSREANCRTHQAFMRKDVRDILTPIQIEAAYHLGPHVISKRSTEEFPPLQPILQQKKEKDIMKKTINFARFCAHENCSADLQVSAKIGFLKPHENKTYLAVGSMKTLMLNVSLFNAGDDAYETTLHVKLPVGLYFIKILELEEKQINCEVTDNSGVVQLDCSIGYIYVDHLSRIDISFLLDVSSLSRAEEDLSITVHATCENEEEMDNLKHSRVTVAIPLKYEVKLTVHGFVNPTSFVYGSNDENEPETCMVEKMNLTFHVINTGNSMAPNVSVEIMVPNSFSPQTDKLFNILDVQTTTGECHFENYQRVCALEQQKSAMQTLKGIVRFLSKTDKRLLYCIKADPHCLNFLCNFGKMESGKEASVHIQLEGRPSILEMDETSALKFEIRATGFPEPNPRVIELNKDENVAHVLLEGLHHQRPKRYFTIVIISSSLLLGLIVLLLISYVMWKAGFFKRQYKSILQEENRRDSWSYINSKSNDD
# [7] = calorie-restriction mimetic ROS inhibitors, yeast – validation compound set, pilot screen (AID 2706;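 active = superoxide response below 65% of plate, a cut near 3 SD across the whole screen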;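 note: yeast exposed to compound for one week at 30 degrees C before staining; 100% = mean of all compound wells on the same plate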); details: S. cerevisiae aging, superoxide DHE fluorescence; at 10 µM; stronger effect = lower value
# [8] = molecular target: Beta-adrenergic receptor kinase 1 (Homo sapiens) (UniProt P25098); assay: GRK2 binders displacing RNA aptamer, biochemical, validation, human GRK2, bead flow cytometry (AID 488806;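 active = aptamer binding inhibition above 30%, about 3 SD of noise from non-fluorescent compounds; inactive = inhibition at or below 30%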); details: bead-bound GRK2, FAM-aptamer displacement, at 10 µM, stronger effect = higher value
# Beta-adrenergic receptor kinase 1 (Homo sapiens), sequence (P25098 whole entry, looked up): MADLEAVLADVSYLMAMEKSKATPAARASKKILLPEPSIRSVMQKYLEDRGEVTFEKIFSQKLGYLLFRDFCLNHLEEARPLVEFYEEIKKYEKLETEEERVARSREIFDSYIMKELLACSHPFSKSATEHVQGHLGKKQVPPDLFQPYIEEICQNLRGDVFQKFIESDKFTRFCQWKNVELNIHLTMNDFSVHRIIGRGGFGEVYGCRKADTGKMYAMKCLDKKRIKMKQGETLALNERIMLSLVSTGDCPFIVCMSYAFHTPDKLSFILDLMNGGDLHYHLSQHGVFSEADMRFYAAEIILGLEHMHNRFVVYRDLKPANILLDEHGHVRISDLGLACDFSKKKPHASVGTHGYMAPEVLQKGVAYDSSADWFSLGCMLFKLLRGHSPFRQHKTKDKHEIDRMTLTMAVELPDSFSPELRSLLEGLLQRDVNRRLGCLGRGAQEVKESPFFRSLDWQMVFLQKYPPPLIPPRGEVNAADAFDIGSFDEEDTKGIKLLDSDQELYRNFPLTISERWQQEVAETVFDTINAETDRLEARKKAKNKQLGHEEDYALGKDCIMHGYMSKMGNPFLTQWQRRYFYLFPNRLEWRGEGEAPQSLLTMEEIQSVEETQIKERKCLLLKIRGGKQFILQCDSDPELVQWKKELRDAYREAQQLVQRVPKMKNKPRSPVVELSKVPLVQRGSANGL
# [9] = molecular target: AP-2 complex subunit beta (Homo sapiens) (UniProt P63010); assay: beta-arrestin/AP2 interaction blockers – biochemical, validation set, GST-AP2 beads, flow cytometry, pilot screen (AID 504541;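 active = inhibition above 54%, about 3 SD of non-fluorescent compounds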;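 note: AP2 carries R879A mutation and is captured from E. coli lysate; bead-bound FITC arrestin peptide fluorescence measuring arrestin peptide binding to AP2; 0% = DMSO wells and 100% = excess unlabeled arrestin peptide control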); details: FITC arrestin peptide, at 10 µM, stronger effect = higher value
# AP-2 complex subunit beta (Homo sapiens), sequence (P63010 whole entry, looked up, one chain of several): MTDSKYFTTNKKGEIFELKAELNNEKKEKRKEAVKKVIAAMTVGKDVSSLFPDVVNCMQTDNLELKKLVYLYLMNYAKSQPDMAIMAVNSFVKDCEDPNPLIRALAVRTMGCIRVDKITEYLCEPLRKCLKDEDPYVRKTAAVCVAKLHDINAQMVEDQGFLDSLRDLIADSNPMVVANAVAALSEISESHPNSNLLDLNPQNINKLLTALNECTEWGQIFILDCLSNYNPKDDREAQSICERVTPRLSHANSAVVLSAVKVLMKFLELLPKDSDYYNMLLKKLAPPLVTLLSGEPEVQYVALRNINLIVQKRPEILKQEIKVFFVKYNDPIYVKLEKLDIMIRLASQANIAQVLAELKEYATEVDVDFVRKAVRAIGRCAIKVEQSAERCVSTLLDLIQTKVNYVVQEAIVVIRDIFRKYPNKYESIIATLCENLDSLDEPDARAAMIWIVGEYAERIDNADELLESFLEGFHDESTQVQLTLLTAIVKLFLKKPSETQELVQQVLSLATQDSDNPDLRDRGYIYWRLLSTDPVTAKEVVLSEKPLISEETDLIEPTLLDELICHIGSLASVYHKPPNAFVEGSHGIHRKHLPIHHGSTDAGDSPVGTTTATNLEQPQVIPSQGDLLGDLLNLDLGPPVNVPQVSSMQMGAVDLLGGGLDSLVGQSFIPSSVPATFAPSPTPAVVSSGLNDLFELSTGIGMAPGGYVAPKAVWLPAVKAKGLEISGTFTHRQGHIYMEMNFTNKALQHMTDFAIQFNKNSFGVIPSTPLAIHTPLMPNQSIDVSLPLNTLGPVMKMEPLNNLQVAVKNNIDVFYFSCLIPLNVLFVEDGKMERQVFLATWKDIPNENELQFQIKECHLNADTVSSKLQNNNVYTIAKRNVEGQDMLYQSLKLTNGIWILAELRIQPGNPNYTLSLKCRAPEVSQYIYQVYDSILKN
# [10] = cytosolic pH regulators acting via V-ATPase – S. cerevisiae, pHLuorin, HTS validation (AID 504600; in the data active = response above about 15%;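 note: plate controls were DMSO for no effect and reference compound for full effect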); details: V-ATPase proton transport, at 10 µM, stronger effect = higher value
# [11] = system: anti-desmoglein-3 scFv antibody binding to human DSG3; assay: blockers of pathogenic pemphigus antibody–desmoglein-3 binding – biochemical, validation compound set, bead-based, flow cytometry, pilot screen (AID 588368;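 active = binding below the plate cutoff, the plate median minus 3 SD, with a reading above zero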;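 note: signal is the median channel fluorescence of bead-bound GFP antibody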); details: Protein G beads, DSG3-Fc, scFv-GFP binding, at 10 µM, stronger effect = lower value
# [12] = system: Botulinum neurotoxin type F light chain protease (Clostridium botulinum); assay: Clostridium botulinum type F light chain protease inhibitors, microsphere substrate cleavage, validation (AID 588459; call rule not given here); details: multiplex microsphere protease substrate cleavage assay, flow cytometry; at 10 µM; stronger effect = higher value
# [13] = molecular target: Botulinum neurotoxin type A (Clostridium botulinum) (UniProt P0DPI0); assay: BoNT/A light chain protease inhibitors, biochemical, multiplex microsphere flow cytometry, validation set (AID 588460; call rule not given here); details: at 10 µM, stronger effect = higher value
# [14] = molecular target: Lethal factor (Bacillus anthracis) (UniProt P15917); assay: Bacillus anthracis lethal factor inhibition, microsphere flow cytometry protease assay, validation at 10 µM (AID 588461; call rule not given here); details: multiplex microsphere protease cleavage assay, stronger effect = higher value
# Lethal factor (Bacillus anthracis), sequence (P15917 whole entry, looked up): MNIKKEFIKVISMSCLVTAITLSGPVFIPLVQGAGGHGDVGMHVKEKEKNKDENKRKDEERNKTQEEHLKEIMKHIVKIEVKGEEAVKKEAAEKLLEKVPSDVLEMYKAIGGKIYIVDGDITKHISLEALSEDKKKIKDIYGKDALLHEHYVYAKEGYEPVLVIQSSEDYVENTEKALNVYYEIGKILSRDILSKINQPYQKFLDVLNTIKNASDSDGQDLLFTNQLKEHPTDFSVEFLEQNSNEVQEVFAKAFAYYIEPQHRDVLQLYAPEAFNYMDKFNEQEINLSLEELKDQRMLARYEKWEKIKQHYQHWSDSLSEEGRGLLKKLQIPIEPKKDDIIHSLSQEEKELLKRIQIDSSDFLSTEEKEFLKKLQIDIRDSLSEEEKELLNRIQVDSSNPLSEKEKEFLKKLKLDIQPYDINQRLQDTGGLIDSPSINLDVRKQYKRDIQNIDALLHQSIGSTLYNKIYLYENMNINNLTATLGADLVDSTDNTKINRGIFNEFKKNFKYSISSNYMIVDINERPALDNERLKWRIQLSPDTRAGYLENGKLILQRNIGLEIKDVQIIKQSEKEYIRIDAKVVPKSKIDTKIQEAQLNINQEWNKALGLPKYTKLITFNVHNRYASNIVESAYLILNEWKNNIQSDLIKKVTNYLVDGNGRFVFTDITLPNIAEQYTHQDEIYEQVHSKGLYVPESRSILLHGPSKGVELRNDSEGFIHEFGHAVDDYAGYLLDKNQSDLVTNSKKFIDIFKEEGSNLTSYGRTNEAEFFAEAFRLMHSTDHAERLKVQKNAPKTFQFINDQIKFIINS
# [15] = Nile Red efflux blockade in pump-expressing yeast – validation compound set, multiplex, phenotypic, pilot screen (AID 588506;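 active = efflux inhibition above 0.42, the validation set average plus 4 SD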;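 note: Nile Red retained in cells so higher fluorescence means more efflux inhibition; 0 = negative control wells and 1 = enniatin B 25 µM full block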); details: S. cerevisiae pump-expressing triplex, Nile Red efflux flow cytometry; at 10 µM; stronger effect = higher value
# [16] = molecular target: ATP-binding cassette sub-family B member 6 (Homo sapiens) (UniProt Q9NP58); assay: blockers of ABCB6-driven porphyrin uptake – K562-ABCB6 cells, flow cytometry, validation set, pilot screen (AID 588550;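 active = inhibition above the screen-wide mean plus 3 SD, about 51%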;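 note: 0% = DMSO wells and 100% = benzethonium chloride 70 µM positive control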); details: K562-ABCB6 porphyrin accumulation, 1 h, at 10 µM, stronger effect = higher value
# [17] = AML differentiation inducers, ER-HoxA9 marrow cells – cell-based, GFP/MAC1 double positive, flow cytometry, validation set, primary screen (AID 588685;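 active = differentiation response of at least 50%, scaled between solvent and reference control, from cells with both markers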;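 note: compound exposure lasts four days before antibody staining and flow analysis; 0% = DMSO wells and 100% = 5 µM fulvestrant positive control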); details: stronger effect = higher value
# [18] = hit retest on RPL19A-GFP reporter strain – cell-based, S. cerevisiae, flow cytometry, cherry picks, mother/daughter gates, confirmation (AID 2270;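 active = GFP response below 50% of the DMSO control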); details: 3 h, at 10 µM, stronger effect = lower value, 100 = same GFP as DMSO wells
# [19] = yeast TOR pathway reporter LAP4-GFP change – cell-based, cherry picks, flow cytometry, mother/daughter gates, confirmation (AID 2271);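 note: ratio of sample to DMSO plate mean so 100% equals DMSO level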; details: S. cerevisiae LAP4-GFP strain, 3 h, at 10 µM, stronger effect = higher value
# [20] = TOR pathway CIT2 reporter hit retest – S. cerevisiae, GFP fusion, cherry picks, mother/daughter gates, confirmation (AID 2274;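 active = GFP response above 150% of the DMSO level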); details: S. cerevisiae CIT2-GFP strain, flow cytometry, 3 h, at 10 µM, stronger effect = higher value
# [21] = measured here: daughter cell gate
# [22] = measured here: mother cell gate
# [23] = measured here: daughter cell gate response
# [24] = measured here: mother cell gate response
smiles,measurement,setting,value
CC12CN3CC(C)(CN(C1)C3c1cccnc1)C2=O (stereo not drawn),percent of DMSO control GFP,[1],95.2% (inactive)
same,GFP response vs DMSO,[2],117% (inactive)
same,percent response of DMSO control,[3],97.9% (inactive)
same,GFP response vs DMSO,[4],81.4% (inactive)
same,double positive events,[5],58%
same,vesicle binding response,[5],174% (inactive)
same,inhibition,[6],8.4% (inactive)
same,superoxide response (% of plate),[7],108% (inactive)
same,aptamer binding inhibition,[8],4% (inactive)
same,inhibition,[9],-8.61% (inactive)
same,response,[10],0.14% (inactive)
same,binding (% of control),[11],95.4% (inactive)
same,inhibition,[12],-1.6% (inactive)
same,inhibition,[13],0.6% (inactive)
same,inhibition,[14],9.9% (inactive)
same,efflux inhibition (fraction of control),[15],0.3 (inactive)
same,inhibition,[16],7% (inactive)
same,differentiation response,[17],-3.28% (inactive)
O=C1/C(=C\c2ccc(Cl)c(Cl)c2)N2CCC1CC2,GFP response vs DMSO,[18],102% (inactive)
same,GFP response vs DMSO,[18]; [21],101%
same,GFP response vs DMSO,[18]; [22],99.1%
same,GFP response relative to DMSO,[19],124% (inactive)
same,GFP response relative to DMSO,[19]; [23],119%
same,GFP response relative to DMSO,[19]; [24],130%
same,"GFP response, % of DMSO",[20],100% (inactive)
same,"GFP response, % of DMSO",[20]; [21],101%
same,"GFP response, % of DMSO",[20]; [22],96.8%
N#CC(C#N)=NNc1ccc(-n2ccc(C(F)(F)F)n2)cc1,GFP response vs DMSO,[18],98% (inactive)
same,GFP response vs DMSO,[18]; [21],97.6%
same,GFP response vs DMSO,[18]; [22],96.9%
same,GFP response relative to DMSO,[19]; 100 means same as DMSO control,111% (inactive)
same,GFP response relative to DMSO,"[19]; measured here: daughter cell gate response, 100 means same as DMSO control",104%
same,GFP response relative to DMSO,"[19]; measured here: mother cell gate response, 100 means same as DMSO control",111%
same,"GFP response, % of DMSO",[20],97.2% (inactive)
same,"GFP response, % of DMSO",[20]; [21],97.6%
same,"GFP response, % of DMSO",[20]; [22],97.1%
O=C(O)c1nn(Cc2ccc(Cl)cc2Cl)c2ccccc12,GFP response vs DMSO,[18],101% (inactive)
same,GFP response vs DMSO,[18]; [21],98.7%
same,GFP response vs DMSO,[18]; [22],104%
same,GFP response relative to DMSO,[19],103% (inactive)
same,GFP response relative to DMSO,[19]; [23],100%
same,GFP response relative to DMSO,[19]; [24],102%
same,"GFP response, % of DMSO",[20],93.9% (inactive)
same,"GFP response, % of DMSO",[20]; [21],91.5%
same,"GFP response, % of DMSO",[20]; [22],94.4%
CCN(CC)c1ccc(C=C2C(=O)NC(=S)NC2=O)cc1,GFP response vs DMSO,[18],94.7% (inactive)
same,GFP response vs DMSO,[18]; [21],90.2%
same,GFP response vs DMSO,[18]; [22],90%
same,GFP response relative to DMSO,[19],128% (inactive)
same,GFP response relative to DMSO,[19]; [23],116%
same,GFP response relative to DMSO,[19]; [24],131%
same,"GFP response, % of DMSO",[20],94.4% (inactive)
same,"GFP response, % of DMSO",[20]; [21],95.8%
same,"GFP response, % of DMSO",[20]; [22],84.8%
CN1C(=O)C(=Cc2ccc(SC3CCCCC3)o2)C(=O)N(C)C1=O,GFP response vs DMSO,[18],95.8% (inactive)
same,GFP response vs DMSO,[18]; [21],98.3%
same,GFP response vs DMSO,[18]; [22],92.3%
same,GFP response relative to DMSO,[19],143% (inactive)
same,GFP response relative to DMSO,[19]; [23],134%
same,GFP response relative to DMSO,[19]; [24],150%
same,"GFP response, % of DMSO",[20],83.5% (inactive)
same,"GFP response, % of DMSO",[20]; [21],84.1%
same,"GFP response, % of DMSO",[20]; [22],77.8%
